PGK inhibitor = blocks T. brucei phosphoglycerate kinase; P07378; PGK/GAPDH coupled, Kinase-Glo luminescence, 60 min; Potency, µM (titrated, usually from 57.5 µM), for the others: at the top dose activity change, negative = inhibition, hits mostly inhibitors; hit rate 0.043% among 380,000; also: potency is read from the fitted curve at half-maximal effect; nearly all actives have a fitted effect of over 60% in size
Target sequence (P07378 whole entry, looked up): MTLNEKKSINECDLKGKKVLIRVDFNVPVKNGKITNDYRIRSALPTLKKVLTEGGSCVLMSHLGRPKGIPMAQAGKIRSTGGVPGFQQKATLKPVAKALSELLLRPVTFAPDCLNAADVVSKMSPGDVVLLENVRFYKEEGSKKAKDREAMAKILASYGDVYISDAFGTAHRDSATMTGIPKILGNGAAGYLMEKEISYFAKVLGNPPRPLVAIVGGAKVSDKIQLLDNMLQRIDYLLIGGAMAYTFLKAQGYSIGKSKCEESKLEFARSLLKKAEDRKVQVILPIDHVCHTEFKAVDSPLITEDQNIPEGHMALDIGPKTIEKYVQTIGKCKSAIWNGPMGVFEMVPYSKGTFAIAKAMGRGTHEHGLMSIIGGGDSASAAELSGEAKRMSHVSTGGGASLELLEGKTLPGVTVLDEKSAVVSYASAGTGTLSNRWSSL
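Luminescent ATP detection (Kinase-Glo Plus) follows a 60-minute room-temperature incubation, with wells lacking PGK as controls. Buffer: 100 mM TEA (pH 7.6), 5 mM MgCl2, 0.01% Tween-20. Coupling enzyme GAPDH (100 nM final) supplies unstable 1,3-BPG in-well.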
PI5P4Ka inh = inhibitors of human PI5P4K alpha; PI5P4Kalpha enzyme, ADP-Glo luminescence, 60 min; stronger effect = lower value; hit rate 1.2% among 330,000; AID 652105; max response, %; active = max response of -50% or lower; inconclusive = between -30% and -50%; inactive = -30% or higher; also: value at the top dose of about 77 µM
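Quantitative HTS of the MLSMR library against PI5P4Kalpha with substrate. ATP added last at 5 microM final; room temperature, 60 minutes. Remaining ATP depleted, ADP converted and read as luminescence.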
PI4K2A inh = PI4K2A (human) kinase inhibition; Q9BTU6; purified PI4K2A, ADP-Glo luminescence, 1 h; stronger effect = lower value; activity change, negative = inhibition, % at 76.9 µM; hit rate 0.13% among 420,000; AID 1346378; in the data active = activity change below about -50%; inconclusive = mostly about -30% to -49%;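 also: -100% = wells without enzyme as full effect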
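In this quantitative HTS, ADP production by PI4K2A was quantified luminescently after 1 h at ambient temperature; 100 microM adenosine served as plate-quality control.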
Pin1 inhibitor = blocks the human prolyl isomerase Pin1. Q13526. Pin1 FP peptide displacement, HiFluor488, 10 min. Potency, µM (doses to about 115 µM), without a hit: at the highest dose activity, negative = inhibition, actives largely listed as inhibitors. hit rate 0.009% among 390,000. AID 504891; active = well fitted inhibition curve with a large enough effect in the polarisation, with a control signal flat, not every such curve was filed as active; inconclusive = small, poorly fitted or top-dose-only effect, or effect the other way, or a change in a side signal; inactive = no such curve, though single readings can be large or run the other way; the % refers to the polarisation; also: potency is read from the fitted curve at half-maximal effect
Target sequence (Q13526 whole entry, looked up): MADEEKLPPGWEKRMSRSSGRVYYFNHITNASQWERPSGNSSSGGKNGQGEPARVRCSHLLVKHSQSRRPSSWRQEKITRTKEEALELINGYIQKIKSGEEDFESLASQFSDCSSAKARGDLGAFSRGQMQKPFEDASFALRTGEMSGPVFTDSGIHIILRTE
Tb PFK inh = blocks T. brucei phosphofructokinase; O15648; T. brucei PFK, ADP-Glo luminescence; Potency, µM (top dose mostly 57.5 µM), without a hit: at the highest dose activity, negative = inhibition, actives largely listed as inhibitors; hit rate 0.17% among 330,000;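 also: potency is read from the fitted curve at half-maximal effect; 0% = uninhibited 1x PFK enzyme wells and -100% = no-enzyme wells; nearly all actives have a fitted effect of over 60% in size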
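Compounds were pin-transferred as a titration series up to 57 uM into substrate buffer (0.5 mM F6P, 0.1 mM ATP, pH 8.0), then 1.25 nM PFK was added and reactions ran 45 min before ADP-Glo detection.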
* = called active by the depositor; i = inactive; ? = inconclusive; . = not tested or not shown; [ ] = dose if it differs, or a comment. Many of the other results were omitted from the sample, so hits are more common in it than they were. Unless noted, calls follow the shape of the dose curve; as a rule, active = well fitted curve in the direction sought with a large enough effect; inconclusive = small, poorly fitted or top-dose-only effect, or another doubt; inactive = no such curve, though single readings can be large; an effect the other way counts as inactive or inconclusive. Unless noted, % is scaled to controls: 0 for no effect and ±100 for the full control effect.

SMILES | PGK inhibitor | PI5P4Ka inh | PI4K2A inh | Pin1 inhibitor | Tb PFK inh
CCc1ccc(C(=O)O)cc1 | i | -1.8 | 2.4 | -13.7% | 5.6%
CCOC(=O)C1C(c2cccs2)NC(=O)NC1(O)C(F)(F)F (stereo unspecified) | -3.8% | . | -5.0 | -11.1% | -2.7%
CCOc1ccc(C(c2c(C)[nH]n(-c3ccccc3)c2=O)c2c(C)[nH]n(-c3ccccc3)c2=O)cc1OC | 10.8% | . | -57.6* | ? | .
CCc1nc(SCC(=O)NCc2ccco2)c2c3c(sc2n1)CCCC3 | -7.3% | 4.0 | 2.5 | 6.5% | 4.7%
N=C1C=CC(=C(c2ccc(N)cc2)c2ccc(N)cc2)C=C1 | ? | -52.5* | ? | ? | .
CCN(CC)CCOC(=O)c1ccc(N/C=C(/C#N)c2nc(-c3ccc(OC)c(OC)c3)cs2)cc1 | 7.5% | -76.7* | 2.8 | 46.2% | ?
O=C1N=c2ccc([N+](=O)[O-])cc2=C1c1sc(=O)[nH]c1O | 0.3% | -54.1* | 12.1 | ? | -2.5%
CCOC(=O)C1=C(C)N(CCCC(=O)O)C(=O)NC1c1ccccc1 (stereo unspecified) | 1.0% | -57.2* | 0.7 | -6.9% | .
CCOc1cc(N2CCOCC2)c(OCC)cc1NC(C)C(=O)N1CCC(C)CC1 (stereo unspecified) | -0.7% | 1.3 | -6.9 | ? | 0.8%
Cc1cccc(NC(=O)C2CCN(S(=O)(=O)c3cccc4nsnc34)CC2)c1C | -5.2% | . | -3.9 | 1.2% | .
COc1cc(/C=C2\C(=O)N(c3ccc(S(N)(=O)=O)cc3)N=C2C)ccc1OC(=O)c1ccco1 | ? | -1.1 | -52.2* | -6.6% | -10.5%
CCOC(=O)C1=C(C)N(CCCC(=O)O)C(=O)NC1c1ccc(Cl)cc1 (stereo unspecified) | -6.4% | -93.1* | -4.6 | -1.1% | 0.2%
Cc1ccccc1OC(=O)c1nc(SCc2ccccc2F)ncc1Cl | 0.4% | . | -6.5 | -1.3% | .
NNC(=O)c1oc2nc(-c3ccco3)cc(-c3ccco3)c2c1N | -5.5% | -25.7 | -57.1* | 105.6% | 0.8%
CCc1nc2ccc(C(=O)NCCc3ccc(OC)c(OC)c3)cc2nc1CC | -6.3% | -2.0 | 5.9 | -1.1% | 5.5%
Cn1c(CNC(=O)c2ccc(Cl)cc2)nnc1SCC(=O)NC1=NCCS1 | 1.2% | -1.8 | 3.0 | -2.7% | -7.5%
COCCCn1c2nc3ccccc3nc2c2c(=O)n(Cc3ccc(Cl)cc3)cnc21 | 10.8% | 1.6 | 3.7 | 0.8% | -1.0%
COc1ccc(NC(=O)Nc2ccc(N3CCOCC3)c3nonc23)c(OC)c1 | 2.5% | -1.9 | -8.0 | 14.5% | -0.6%
O=c1[nH]c(/C=C\c2ccc(O)c(O)c2)nc(O)c1[N+](=O)[O-] | -17.2% | -80.1* | -10.9 | ? | 17.3%
Oc1nc(Nc2cccc(Cl)c2)sc1/C=C1\C=Nc2ccccc21 | -2.6% | -61.6* | 3.9 | ? | 0.6%
Cc1cc(C)c2c(=N)c3ccccc3n(CCCCCCCCn3c4ccccc4c(=N)c4c(C)cc(C)nc43)c2n1 | 2.0% | -66.5* | -4.9 | ? | .
COc1ccc(-c2cn3cc(C(=O)NN)ccc3n2)cc1 | -5.2% | -15.8 | -71.6* | -0.4% | -0.1%
COc1ccc2cc(C(=O)NCc3ccccc3)c(=Nc3ccc(C(=O)O)cc3)oc2c1 | 2.7% | 0.2 | 0.9 | 5.3% | -4.2%
CCC(=O)OC1(C)C(=O)C=C2C=C(CCCC(=O)OC)OC=C2C1=O (stereo unspecified) | -13.5% | ? | -24.3 | ? | .
Cc1ccc(C)c(OCCCC(=O)O)c1 | -7.8% | 5.5 | 0.1 | 5.3% | -8.3%
SMILES | PGK inhibitor | PI5P4Ka inh | PI4K2A inh | Pin1 inhibitor | Tb PFK inh
CCOc1ccc(N(CC(N)=O)S(=O)(=O)c2ccc(F)cc2)cc1 | -9.6% | -2.1 | 6.7 | -12.5% | -4.5%
COc1ccc2cnnc(SCC(=O)Nc3ccc(C(=O)O)cc3)c2c1OC | -6.4% | -66.0* | -0.6 | -12.7% | 0.5%
NC(=O)CSc1nc2c(c(=O)n1-c1ccccc1)C1(CCCCC1)Cc1ccccc1-2 | -8.2% | 2.9 | 2.4 | 9.1% | 0.6%
CN(CCC#N)C(=O)COC(=O)c1c2c(nc3ccccc13)/C(=C/c1ccco1)CC2 | ? | -67.9* | -52.7* | ? | ?
O=S(=O)(c1cc(O)ccc1O)c1cccc2c(S(=O)(=O)c3cc(O)ccc3O)cccc12 | ? | -90.8* | ? | ? | ?
CCOC(=O)c1c(N2C(=O)Nc3ccccc3N2O)n[nH]c1-c1cccc(OC)c1 | -5.2% | -51.9* | -3.6 | 0.7% | -0.7%
Cc1ccc(OCC(=O)NNC(=O)Cc2ccc(S(=O)(=O)N3CCOCC3)s2)cc1 | -8.9% | -61.3* | -2.8 | ? | -3.5%
O=C(Nc1ccccc1C(F)(F)F)NC1(C(=O)N2CCOCC2)CCCCC1 | -5.7% | -88.1* | -16.9 | ? | .
O=C(/C=C/c1cccc(Cl)c1)c1ccc([N+](=O)[O-])o1 | -2.0% | -51.1* | -6.5 | -3.2% | -19.9%
O=C(NCc1ccccc1)c1ccc(NC(=O)C2CCCC2)cc1 | ? | 1.4 | -0.7 | 3.6% | .
CCc1nnc(N/N=C/c2ccc(O)c(OC)c2)n1N | -4.2% | -0.1 | -25.7 | -0.2% | -1.2%
O=C(CCS(=O)(=O)Cc1ccc(Cl)cc1)NCCCN1CCOCC1 | -5.1% | . | 3.2 | 3.3% | 0.8%
CN=c1scc(-c2cccs2)n1/N=C/c1ccc(O)c(O)c1O | -16.9% | -75.4* | ? | ? | -8.2%
CCCCC/S(CC1CC1(Cl)Cl)=N\S(=O)(=O)c1ccc(C)cc1 (stereo unspecified) | -3.1% | -3.0 | 0.3 | -0.3% | 0.5%
N#C/C(=C/c1ccc(-c2ccc([N+](=O)[O-])cc2)o1)C(=O)Nc1nc(-c2cccs2)cs1 | -0.9% | -65.7* | -9.5 | ? | .
Cc1ccc(/C=N/NC(=O)c2nnn(-c3nonc3N)c2CSc2ccccc2)o1 | i | -14.4 | 2.2 | 9.8% | 0.8%
CSc1ccc(NC(=O)CSc2nc3[nH]c(=O)cc(O)c3s2)cc1 | 3.1% | -87.9* | -11.4 | ? | 6.9%
CCOC(=O)C(CCCOc1ccccc1)C(=O)OCC | -4.2% | 15.1 | -12.3 | -2.4% | 4.1%
O=C(Nc1ccc(N2CCOCC2)c2nonc12)C1CCCC1 | -8.0% | -27.7 | ? | 1.8% | -1.0%
Cc1ccccc1C(=O)N1CCC(C(=O)N2CCN(c3ncccn3)CC2)CC1 | -0.2% | 0.6 | 7.4 | 1.8% | -3.2%
Cc1ccc(NC(=O)N/C=C/c2ccco2)cc1C | -0.1% | -57.5* | -12.4 | 89.4% | 2.2%[0.46 µM]
C=C(C)C(=O)Oc1ccc(N=Nc2ccc(C)cc2)ccc1=O | 2.82µM* | -12.3 | -14.7 | . | .
O=C(Oc1ccc(-c2cnc3ccccc3n2)cc1)c1ccco1 | ? | -24.8 | -77.3* | -8.7% | 0.0%
COc1cc(/C=C2\C(=O)N(c3cccc(C(=O)O)c3)N=C2C)ccc1OCc1ccccc1 | -8.7% | -7.6 | -59.0* | . | .
O=C(CCO)c1ccc(O)cc1 | ? | -65.0* | -16.0 | ? | ?

Screening data: PubChem, National Center for Advancing Translational Sciences (NCATS)
